PubChem BioAssay (NCI)
The panel holds about 83,000 compounds, 20% with a hit somewhere; the sample as a whole holds those more often.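 Step 1: grow cells in 96-well plates. Step 2: add test compound at a single concentration. Step 3: incubate 48 h. Step 4: record percent growth.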 The source made the active and inactive calls. Rule for the calls: active = growth percent below 10; inactive = the rest.

Assays:
Experiment in all cases: NCI-60 one-dose screen, 48 h (100 = growth as untreated, 0 = no growth, -100 = all killed)
[1] = tested on: DU-145 prostate; settings: 10 µM unless noted
[2] = tested on: K-562 leukemia; settings: 10 µM unless noted
[3] = tested on: MALME-3M melanoma; settings: 10 µM unless noted
[4] = tested on: MDA-MB-231 breast; settings: 10 µM unless noted
[5] = tested on: RXF 393 renal; settings: 10 µM unless noted
[6] = tested on: SF-268 CNS; settings: 10 µM unless noted
[7] = tested on: SF-295 CNS; settings: 10 µM unless noted
[8] = tested on: SF-539 CNS; settings: 10 µM unless noted
[9] = tested on: UACC-257 melanoma; settings: 10 µM
[10] = tested on: M14 melanoma; settings: 10 µM unless noted
[11] = tested on: HT29 colon; settings: 10 µM unless noted
[12] = tested on: SNB-75 CNS; settings: 10 µM unless noted
[13] = tested on: SNB-19 CNS; settings: 10 µM unless noted
[14] = tested on: U251 CNS; settings: 10 µM unless noted
[15] = tested on: PC-3 prostate; settings: 10 µM unless noted
[16] = tested on: SK-MEL-5 melanoma; settings: 10 µM unless noted
[17] = tested on: UACC-62 melanoma; settings: 10 µM unless noted
[18] = tested on: LOX IMVI melanoma; settings: 10 µM unless noted
[19] = tested on: SK-MEL-28 melanoma; settings: 10 µM unless noted
[20] = tested on: HCT-15 colon; settings: 10 µM unless noted

Measured: growth

COc1ccc(Cn2cc3c(c2-c2cc(OC)c(OC)c(OC)c2)CCCc2cnoc2-3)cc1
active: [5] -2.75% | [7] 5.29% | [8] 2.82% | [10] 2.98% | [12] -17.6%
inactive: [1] 17.4% | [2] 10.2% | [3] 57.5% | [4] 32.4% | [6] 57.7% | [9] 81.5% | [11] 14.7% | [13] 23.1% | [14] 28.6% | [15] 44.4% | [16] 21.6% | [17] 33.9% | [18] 35.8% | [19] 64.4%

CCN1C(=O)N(CC)C2SC(N/N=C/c3ccc(OC)cc3)=NC21 (stereo unspecified)
inactive: [1] 11.2% | [2] 15.7% | [3] 45.8% | [4] 23.4% | [5] 19.6% | [6] 49.7% | [9] 80.4% | [11] 15.1% | [12] 27.3% | [13] 23% | [14] 24.5% | [15] 28.9% | [17] 38.4% | [19] 60.2%
active: [7] 8.27% | [8] -8.3% | [10] 3.93% | [16] -0.548% | [18] 3.58%

Cc1cc(F)cc(NS(=O)(=O)c2ccc(-c3cnc(C4CC4)o3)cc2)c1
active: [2] 8.06% | [5] -3.39% | [7] -5.64% | [8] -1.6% | [11] 8.59%
inactive: [1] 23.7% | [3] 59.2% | [4] 30.5% | [6] 63.6% | [9] 59.1% | [10] 19.5% | [20] 22.4% | [13] 35.2% | [14] 22.6% | [15] 17.4% | [17] 25.6% | [19] 60.4%

O=C(CCCCCCN1CC(=O)N2[C@@H](c3ccc(Cl)c(F)c3)c3[nH]c4ccccc4c3C[C@H]2C1=O)NO
active: [18] -79.9%
inactive: [1] 87.8% | [2] 53.7% | [3] 59.8% | [4] 75.9% | [5] 100% | [6] 106% | [7] 78.7% | [8] 83.8% | [9] 82% | [10] 82.4% | [20] 98.6% | [11] 89.3% | [13] 86.6% | [14] 85.1% | [15] 63.8% | [17] 48.7% | [19] 86.2%

NNC(=O)c1sc2nc(-c3cnccn3)cc(-c3cccs3)c2c1N
inactive: [1] 104% | [2] 95.5% | [3] 95.6% | [4] 79% | [5] 102% | [6] 93.5% | [7] 104% | [8] 94.9% | [9] 115% | [10] 105% | [11] 106% | [13] 88.2% | [14] 90% | [15] 90.1% | [16] 97.2% | [17] 93.7% | [18] 83.2% | [19] 101%

N/C(=N\c1nc2c(Cl)cccc2s1)C(Cl)(Cl)Cl
active: [1] 3.92%
inactive: [2] 91.3% | [3] 104% | [4] 76.1% | [5] 55.2% | [6] 81% | [7] 20.1% | [8] 71.1% | [9] 90.7% | [10] 97.7% | [11] 46.8% | [13] 72.7% | [14] 57.3% | [15] 65% | [16] 96.1% | [17] 75.4% | [18] 62.4% | [19] 83.3%

COc1ccc(CCN2C(=O)/C(=C/c3nc(CO)cs3)SC2=S)cc1
inactive: [1] 46.1% | [2] 60.4% | [3] 73.2% | [4] 53.2% | [5] 51.1% | [6] 94.8% | [7] 101% | [8] 11.2% | [9] 91.2% | [10] 85.3% | [11] 103% | [12] 73.1% | [13] 91.7% | [14] 91.9% | [15] 74% | [16] 98.1% | [17] 79.7% | [18] 30.8% | [19] 97.2%

C(=C(\C1=NCCN1)n1cnc2ccccc21)/c1cccc2ccccc12
inactive: [1] 98.1% | [2] 84.9% | [3] 91.7% | [4] 81% | [5] 46.9% | [6] 85% | [7] 76.9% | [8] 91.7% | [9] 94.7% | [10] 70% | [11] 95% | [12] 78.2% | [13] 88.8% | [14] 94.6% | [15] 78.6% | [16] 87.3% | [17] 88.1% | [18] 83.8% | [19] 93.8%

Cc1cnc2nc(NN)[nH]n12
inactive: [1] 109% | [2] 103% | [3] 102% | [4] 106% | [5] 119% | [6] 99.8% | [7] 95.2% | [8] 100% | [9] 101% | [10] 101% | [11] 103% | [12] 95.6% | [13] 95.3% | [14] 101% | [15] 98.3% | [16] 99.8% | [17] 95.6% | [18] 87.5% | [19] 108%
